High-throughput results deposited in PubChem BioAssay by National Center for Advancing Translational Sciences (NCATS).
PNC assembly inh = perinucleolar compartment assembly inhibition; PC3M PTB-GFP, PNC prevalence imaging, 16 h; stronger effect = lower value; activity change (PNC), negative = inhibition, % at 10 µM; 140,000 tested, 3.1% active; AID 2417;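 active = readout at or below -70, meaning at least 70% loss of cells showing the perinucleolar compartment, a nuclear body marking cancer cells; inconclusive = readout between -30 and a set limit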
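PC3M cells stably expressing PTB-GFP, 750–1000 cells/well, treated 16 h at 37 °C with compound (23 nl of library stock), in duplicate. After paraformaldehyde fixation and Hoechst stain, imaged at 20x; PNC prevalence scored by image analysis.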
GLA inh pH 4.5 = blocks human alpha-galactosidase A at pH 4.5. purified enzyme, 4-MU-alpha-Gal fluorescence, pH 4.5. activity change, negative = inhibition, % at 105 µM. 230,000 tested, under 10 active
ALOX12 inhib = 12-hLO (ALOX12) enzyme inhibition; purified 12-hLO, xylenol orange hydroperoxide absorbance; P18054; Potency, µM (top dose mostly 57.1 µM), hits mostly inhibitors; 150,000 tested, 0.12% active; also: nearly all actives have a fitted effect of over 55% in size
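Purified human 12hLO (150 nM), preincubated 15 min with compound, then 40 uM arachidonic acid for 30 min, room temperature, Hepes pH 7.0 with 0.01% Triton X-100. Hydroperoxide detected by ferrous iron/xylenol orange; 573/405 nm absorbance ratio gives reaction progress.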
aGal spleen mod = inhibitors or activators of human alpha-galactosidase in spleen homogenate | human spleen homogenate, 4MU-alpha-Gal fluorescence, 40 min | Potency, µM (series often up to 80 µM), hits mostly inhibitors | P06280 | 240,000 tested, 0.008% active
Target sequence (P06280 32-429 limits assumed): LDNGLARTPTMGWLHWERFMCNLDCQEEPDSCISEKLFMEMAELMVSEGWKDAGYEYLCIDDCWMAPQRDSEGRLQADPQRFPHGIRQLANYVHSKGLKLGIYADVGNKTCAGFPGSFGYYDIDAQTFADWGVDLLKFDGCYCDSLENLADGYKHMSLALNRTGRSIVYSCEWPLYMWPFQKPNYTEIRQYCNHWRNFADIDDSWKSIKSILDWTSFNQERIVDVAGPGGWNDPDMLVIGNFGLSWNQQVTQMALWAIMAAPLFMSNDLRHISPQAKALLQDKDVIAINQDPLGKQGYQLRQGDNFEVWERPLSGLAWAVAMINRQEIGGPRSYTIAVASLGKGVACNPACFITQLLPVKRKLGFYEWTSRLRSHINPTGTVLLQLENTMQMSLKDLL
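Human spleen homogenate (1 ug) was the enzyme source, with 4-methylumbelliferyl-alpha-D-galactopyranoside (1 mM final) in pH 5.0 citrate buffer with 0.01% Tween-20. Compounds were titrated; after 40 min at 37C, NaOH/glycine stop, 4-MU fluorescence read; AC50 from Hill fits.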
ALDH1A1 inh = ALDH1A1 (human) enzyme inhibition | Purified ALDH1A1, NADH fluorescence, propionaldehyde substrate | Potency, µM (doses to about 75.3 µM), actives largely listed as inhibitors | P00352 | AID 1030 | 220,000 tested, 7.3% active; active = well fitted inhibition curve with a large enough effect, not every such curve was filed as active; inconclusive = small, poorly fitted or top-dose-only effect, or another doubt; inactive = no such curve, though single readings can be large or run the other way
HPGD block = HPGD (human) dehydrogenase inhibition; P15428; purified HPGD, NADH fluorescence kinetic, PGE2 substrate; Potency, µM, most hits filed as inhibitors; 150,000 tested, 4.3% active; AID 894; active = well fitted inhibition curve with a large enough effect, not every such curve was filed as active; inconclusive = small, poorly fitted or top-dose-only effect, or another doubt; inactive = no such curve, though single readings can be large or run the other way
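NADH formation kinetics: reaction with 30 uM PGE2 and 1 mM NAD+ (final), 20 nM enzyme, Tris-HCl pH 8 with Tween 20, after 15 min compound preincubation at room temperature. Fluorescence change, last versus first of five reads.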
Hits are given with their value; ! = not active in a repeat. The list is not random: actives were taken first. Their share in the collection is about 10%. Unless noted, calls follow the shape of the dose curve; as a rule, active = well fitted curve in the direction sought with a large enough effect; inconclusive = small, poorly fitted or top-dose-only effect, or another doubt; inactive = no such curve, though single readings can be large; an effect the other way counts as inactive or inconclusive.

Screening Cc1nc(NC(C)C)c2cnn(CCc3ccccc3)c2n1 returned PNC assembly inh inactive, GLA inh pH 4.5 inactive, ALOX12 inhib inactive, aGal spleen mod inactive, ALDH1A1 inh inactive and HPGD block inactive.
For Cc1ccc(NC(=O)COC(=O)C2CC2(Cl)Cl)cc1C (centres undefined) the results were GLA inh pH 4.5 inactive, aGal spleen mod inactive and ALDH1A1 inh 20µM.
Screening O=C(COC(=O)CCCN1C(=O)c2cccc3cccc(c23)C1=O)Nc1cccc(C(F)(F)F)c1 returned PNC assembly inh -106, GLA inh pH 4.5 inactive, ALOX12 inhib inactive, aGal spleen mod inactive, ALDH1A1 inh inconclusive and HPGD block inconclusive.
For CS(=O)(=O)N1CCc2cc(C(=O)N3CCOCC3)ccc21 the results were PNC assembly inh inactive, GLA inh pH 4.5 inactive, ALOX12 inhib inactive, aGal spleen mod inactive, ALDH1A1 inh inactive and HPGD block inactive.
Screening Cc1ccc(CNC(=O)[C@H](C)[C@H]2C[C@]2(C)[C@H](NC(=O)OCc2ccccc2)c2ccccc2)o1 returned PNC assembly inh inactive, GLA inh pH 4.5 inactive, ALOX12 inhib inactive, aGal spleen mod inactive, ALDH1A1 inh 14µM! and HPGD block 25µM!.
For CCOc1ccc(NC(=S)Nc2ccc(OCc3ccccc3)cc2)cc1 the results were PNC assembly inh inactive, GLA inh pH 4.5 inactive, ALOX12 inhib inactive, aGal spleen mod inactive, ALDH1A1 inh inactive and HPGD block inactive.
Screening Cc1ccc(-c2cc(C(=O)Nc3cc(C)ccc3C)[nH]n2)c(O)c1 returned PNC assembly inh -84, GLA inh pH 4.5 inactive, ALOX12 inhib inactive, aGal spleen mod inactive, ALDH1A1 inh inactive and HPGD block inactive.
Cc1sc2nc(CSCC(=O)Nc3ccc(N4CCOCC4)cc3)[nH]c(=O)c2c1C was read as GLA inh pH 4.5 inactive, aGal spleen mod inactive and ALDH1A1 inh 11.2µM.
Cn1cc(Br)c(C(=O)NC2C3CC4CC(C3)CC2C4)n1 (centres undefined) was read as PNC assembly inh inactive, GLA inh pH 4.5 inactive, ALOX12 inhib inactive, aGal spleen mod inactive, ALDH1A1 inh inactive and HPGD block 16µM.
For CC(NC(=O)C1CC=CCC1C(=O)O)C1CC2CCC1C2 (centres undefined) the results were PNC assembly inh inconclusive, GLA inh pH 4.5 inactive, ALOX12 inhib inactive, aGal spleen mod inactive, ALDH1A1 inh inactive and HPGD block inactive.
`COc1cc2c(cc1NC(=O)C(C)OC(=O)C1CC(=O)N(Cc3ccco3)C1)oc1ccccc12` (centres undefined) gave PNC assembly inh inactive, GLA inh pH 4.5 inactive, ALOX12 inhib inactive, aGal spleen mod inactive, ALDH1A1 inh inactive and HPGD block 28µM.
COC(=O)C1=C(C)Nc2nnnn2C1c1cc(OC)ccc1OC (centres undefined) was read as PNC assembly inh inconclusive, GLA inh pH 4.5 inactive, ALOX12 inhib inactive, aGal spleen mod inactive and ALDH1A1 inh inactive.
Screening COc1ccc(CCC(=O)Nc2cc([N+](=O)[O-])ccc2OC)cc1 returned PNC assembly inh inactive, GLA inh pH 4.5 inactive, ALOX12 inhib inactive, aGal spleen mod inactive, ALDH1A1 inh inconclusive and HPGD block inactive.
Screening CCCOc1ccccc1N1C(=O)CC(N(O)c2ccccc2)C1=O (centres undefined) returned GLA inh pH 4.5 inactive, aGal spleen mod inactive and ALDH1A1 inh inactive.
For COc1ccc(C(=O)C2CCCN(C(=O)c3cc(C)nc(C)n3)C2)cc1OC (centres undefined) the results were GLA inh pH 4.5 inactive, aGal spleen mod inactive and ALDH1A1 inh inconclusive.
